Measured values published in PubChem BioAssay (NCATS).
Records with an inconclusive call do not appear. The source made the active and inactive calls. Unless noted, calls come from the whole dose curve.

Legend:
[1] = AP1 Signaling Pathway (AID 357; active = well fitted curve in either direction with a large enough effect, not every such curve was filed as active; note: % is set by controls: 0 for no effect and ±100 for the full control effect); details: ME-180 (cervical carcinoma) AP-1-bla reporter, EGF-induced, beta-lactamase ratio, 5 h; at 17.2 µM (top of the series)
Summary of the method: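 AP-1-bla ME-180 cells with beta-lactamase reporter under AP-1 response element, stimulated with EC50 EGF; compounds titrated, 5 hours at 37 degrees Celsius. CCF4 read at 460/530 nm ratio; positive and negative modulators judged by AC50.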

[2] = NFAT Signaling Pathway (AID 444; active = well fitted curve in either direction with a large enough effect, not every such curve was filed as active;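 note: carbachol stimulus at about its EC50 of 1 µM final; % is set by controls: 0 for no effect and ±100 for the full control effect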); details: Jurkat NFAT-bla M1, carbachol, beta-lactamase ratio, 5 h; at 17.2 µM (top of the series)
Summary of the method: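 Jurkat cells carrying an NFAT-driven β-lactamase reporter and co-transfected muscarinic M1 receptor were treated with compound plus carbachol (1 uM final, an EC50 level) for 5 h at 37 °C. CCF4 loading followed for 1 h at RT; 460/530 nm ratio gave %activity.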

[3] = Cell Viability - BJ (AID 421); details: BJ fibroblast viability, qHTS;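 note: potency is the fitted concentration of half-maximal effect; cells exposed to compound for 40 hours at 37 °C before readout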
Summary of the method: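 Luminescent ATP signal (CellTiter-Glo, 20 min at room temperature) served as the read-out of viable BJ cells after 40 hours of compound treatment. Responses were scaled between DMSO and 100 uM tamoxifen, and AC50 values were obtained by Hill modeling.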

[4] = Cell Viability - Jurkat (AID 426;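 active = dose-dependent loss of cell ATP signal giving a full or clear fitted curve, ranked by lower potency value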;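 note: potency is the fitted concentration of half-maximal effect; cells exposed to compound for 40 hours at 37 °C before ATP read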); details: qHTS
Summary of the method: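 Luminescent ATP read-out (CellTiter-Glo, 20 min at room temperature) after 40 hr compound exposure at 37 °C of Jurkat E6-1 cells, 5000/well. Decreased ATP taken as cytotoxicity; AC50 from standard Hill equation.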

[5] = Cell Viability - Hek293 (AID 427;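 active = compounds whose dose-response curve shows a full or clear partial loss of cell viability, called from curve shape rather than a numeric limit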;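 note: potency is the fitted concentration of half-maximal effect; cells exposed to compound for 40 hours at 37 °C before reading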); details: qHTS
Summary of the method: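 Luminescent ATP read-out (CellTiter-Glo, 20 min RT) after 40 hr compound exposure at 37 °C in complete medium. Signal normalized to DMSO (basal) and 100 uM tamoxifen (100% inhibition); concentration-response fitted with the standard Hill equation to give AC50.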

[6] = Cell Viability - HepG2 (AID 433); details: qHTS;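 note: potency is the fitted concentration of half-maximal effect; potency for ATP loss meaning cytotoxicity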
Summary of the method: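 Read-out is luciferase-based quantitation of cellular ATP as a measure of viable HepG2 cells after 40 h treatment at 37 °C. Signal decrease is scaled between DMSO-only and 100 uM tamoxifen controls, with AC50 fitted by the Hill equation.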

[7] = Cell Viability - MRC5 (AID 434); details: MRC5 lung fibroblast viability, qHTS;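 note: potency is the fitted concentration of half-maximal effect; cells exposed to compound for 40 hours at 37 °C; potency reflects cytotoxicity seen as loss of intracellular ATP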
Summary of the method: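 Decrease in intracellular ATP, quantified by luciferase light output, reflects compound toxicity toward MRC5 cells exposed for 40 hr in complete culture medium. Concentration-response curves, scaled between DMSO and 100 uM tamoxifen, gave AC50 values.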

[8] = Cell Viability - SK-N-SH (AID 435); details: SK-N-SH neuroblastoma cell viability qHTS;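 note: potency is the fitted concentration of half-maximal effect; compound exposure lasted 40 h at 37 °C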
Summary of the method: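 Luminescent ATP signal served as the viability read-out after 40 hours of compound treatment of human neuroblastoma SK-N-SH cells. Concentration-response data, scaled between DMSO and 100 uM tamoxifen, gave AC50 values by standard Hill modeling.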

[9] = molecular target: Cytochrome P450 1A2 (Homo sapiens) (UniProt P05177); experiment: p450-cyp1a2 (AID 410); details: recombinant CYP1A2, luciferin-ME demethylation, luminescence; series mostly up to 25.6 µM; note: potency is the fitted concentration of half-maximal effect;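 for activity change, negative = inhibition: -100% = full effect of reference inhibitor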
Sequence of Cytochrome P450 1A2 (Homo sapiens) (P05177 whole entry, looked up): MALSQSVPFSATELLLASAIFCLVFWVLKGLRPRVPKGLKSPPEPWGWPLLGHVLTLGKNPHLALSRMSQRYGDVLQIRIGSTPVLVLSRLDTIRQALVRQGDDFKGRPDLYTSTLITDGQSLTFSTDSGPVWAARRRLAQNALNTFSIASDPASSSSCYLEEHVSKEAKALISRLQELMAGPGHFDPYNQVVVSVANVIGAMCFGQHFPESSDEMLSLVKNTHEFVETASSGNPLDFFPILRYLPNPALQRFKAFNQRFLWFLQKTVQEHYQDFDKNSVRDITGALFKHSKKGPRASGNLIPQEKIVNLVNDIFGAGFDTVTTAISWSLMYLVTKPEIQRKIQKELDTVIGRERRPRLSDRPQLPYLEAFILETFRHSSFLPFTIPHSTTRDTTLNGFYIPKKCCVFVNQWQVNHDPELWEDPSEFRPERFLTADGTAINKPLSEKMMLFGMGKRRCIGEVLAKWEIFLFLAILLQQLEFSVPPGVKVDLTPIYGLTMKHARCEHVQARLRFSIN
Summary of the method: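 20nM CYP1A2, 100uM Luciferin-ME (=Km), 100mM KPO4; cpd 10 min RT; +NADPH regen, 60 min RT; stop/detect 20 min; luminescence. Normalized to furafylline 57 uM = full inhibition.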

CNC(=O)Oc1ccc2c(c1)[C@]1(C)CCN(C)[C@@H]1N2C
inactive: activity change, negative = inhibition [1] 8.81% | activity change, negative = inhibition [2] 5.79%

Cc1cc(CC(=O)O)n(C)c1C(=O)c1ccc(Cl)cc1
inactive: activity change, negative = inhibition [1] 2.5% | Potency [3] > 92 µM | Potency [4] > 92 µM | Potency [5] > 92 µM | Potency [6] > 92 µM | Potency [7] > 92 µM | Potency [8] > 92 µM | activity change, negative = inhibition [2] 1.18%

[Cl][In]([Cl])[Cl]
inactive: Potency [3] > 92 µM | Potency [4] > 92 µM | Potency [5] > 92 µM | Potency [6] > 92 µM | Potency [7] > 92 µM | Potency [8] > 92 µM

COc1ccccc1O
inactive: Potency [3] > 92 µM | Potency [4] > 92 µM | Potency [5] > 92 µM | Potency [6] > 92 µM | Potency [7] > 92 µM | Potency [8] > 92 µM

CC1(C)[C@@H]2CC[C@@]1(C)C(=O)C2
inactive: Potency [3] > 92 µM | Potency [4] > 92 µM | Potency [5] > 92 µM | Potency [6] > 92 µM | Potency [7] > 92 µM | Potency [8] > 92 µM

C[C@]12C[C@H](O)[C@H]3[C@@H](CCC4=CC(=O)CC[C@@]43C)[C@@H]1CC[C@@H]2C(=O)CO
inactive: activity change, negative = inhibition [1] 0.397% | Potency [3] > 92 µM | Potency [4] > 92 µM | Potency [5] > 92 µM | Potency [6] > 92 µM | Potency [7] > 92 µM | Potency [8] > 92 µM | activity change, negative = inhibition [2] 2.08%

COC(=O)C1=C(C)NC(C)=C(C(=O)OC)C1c1ccccc1[N+](=O)[O-]
inactive: activity change, negative = inhibition [1] -27.7% | Potency [3] > 92 µM | Potency [5] > 92 µM | Potency [6] > 92 µM | activity change, negative = inhibition [2] -7.96%

Cc1cc2nc3c(=O)[nH]c(=O)nc-3n(C[C@H](O)[C@H](O)[C@H](O)CO)c2cc1C
inactive: Potency [3] > 92 µM | Potency [4] > 92 µM | Potency [5] > 92 µM | Potency [6] > 92 µM | Potency [7] > 92 µM | Potency [8] > 92 µM

O=C1c2c(O)cccc2Cc2cccc(O)c21
inactive: Potency [3] > 92 µM | Potency [4] > 92 µM | Potency [5] > 92 µM | Potency [6] > 92 µM | Potency [7] > 92 µM | Potency [8] > 92 µM

CN1[C@@H]2CC(OC(=O)[C@H](CO)c3ccccc3)C[C@H]1[C@@H]1O[C@@H]12 (stereo partly specified)
active: activity change, negative = inhibition [2] -78.1%
inactive: activity change, negative = inhibition [1] -6.51%

CN(C)CCC=C1c2ccccc2CCc2ccccc21
active: Potency [9] 15.8 µM | activity change, negative = inhibition [2] -80%

NS(=O)(=O)c1cc2c(cc1C(F)(F)F)NC(Cc1ccccc1)NS2(=O)=O (stereo unspecified)
inactive: activity change, negative = inhibition [1] -11.1% | activity change, negative = inhibition [2] 0.596%

CN(C)CCCN1c2ccccc2CCc2ccccc21
inactive: Potency [9]

CC(CN1c2ccccc2Sc2ccccc21)N(C)C (stereo unspecified)
active: activity change, negative = inhibition [2] -73.5%

C[C@H](N)[C@H](O)c1cccc(O)c1
inactive: activity change, negative = inhibition [1] 2.95% | activity change, negative = inhibition [2] -4.86%

NCCNCCNCCN
inactive: Potency [3] > 92 µM | Potency [4] > 92 µM | Potency [5] > 92 µM | Potency [6] > 92 µM | Potency [7] > 92 µM | Potency [8] > 92 µM

Cn1cc[nH]c1=S
inactive: activity change, negative = inhibition [1] -7.08% | activity change, negative = inhibition [2] -4.58%

CN(C)CCCN1c2ccccc2Sc2ccc(Cl)cc21
active: activity change, negative = inhibition [2] -73.6%

CSc1ccc2c(c1)N(CCC1CCCCN1C)c1ccccc1S2 (stereo unspecified)
active: activity change, negative = inhibition [2] -83%

Cc1ncc([N+](=O)[O-])n1CC(O)CCl (stereo unspecified)
inactive: activity change, negative = inhibition [1] 0.517% | activity change, negative = inhibition [2] -27.2%

NCCNCCNCCNCCN
inactive: Potency [3] > 92 µM | Potency [4] > 92 µM | Potency [5] > 92 µM | Potency [6] > 92 µM | Potency [7] > 92 µM | Potency [8] > 92 µM
